Laboratory results reported in PubChem BioAssay.
Where “and” joins values, the source holds several entries; their conditions need not be identical. Equal values may be shown once. Calls of active or inactive are those of the source.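 The calls were made as follows, unless noted: active = compounds whose cell count with miR-34 switched on is under 0.7 times the count with it off; inactive = the rest.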

Tests used:
[1] = differential killing of epithelial or mesenchymal cells, primary screen, imaging, PC-3E GFP, TEM4-18 mCherry, co-culture (AID 1345086;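 active = compounds killing one labelled cell type while sparing the other, by normalised counts and ratio limits, not self-fluorescent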;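 as to all read-outs here: cells exposed to compound for 72 h before imaging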;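 as to red/green cell ratio (normalised): normalised mesenchymal count divided by normalised epithelial count so high means epithelial killing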); conditions: imaging cell counts, at 1 µM; for red/green cell ratio (normalised): actives lie on both sides, counts scaled to control wells, 1 = unselective
[2] = sensitizers of A549 cells to miR-34 induction, primary screen, imaging, A549 dox-inducible miR-34, nuclei and caspase counts (AID 1347080); conditions: A549 miR-34 inducible, Hoechst nuclei count, 48 h
[3] = liver-stage malaria parasite growth inhibition, primary screen, cell-based, HepG2, luciferase luminescence, HepG2 viability (AID 624349; in the data active = parasite load remaining mostly below about 12%, no sharp cut-off; inactive = mostly above about 10%;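 also: 100% = mean of DMSO negative control wells on the same plate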); conditions: P. berghei liver stage in HepG2, luciferase luminescence, concentration not given here; parasite load remaining: stronger effect = lower value; viability: measured here: HepG2 viability without parasites
[4] = survival rescue of mitochondrial mutant cells in low glucose, primary screen, MELAS cybrids, Rieske KO mouse fibroblasts, CellTiter-Glo (AID 1508586;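 active = mean z-score across replicates of 1.96 or higher in either the MELAS or the Rieske mutant cell line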;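 also: z relative to plate mean and SD of compound and empty wells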)
[5] = target: NAD(+) hydrolase SARM1 (Homo sapiens) (UniProt Q6SZW1); test: SARM1 TIR NADase inhibitors, cell lysate, NAD-Glo luminescence (AID 1508614;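 active = compound whose remaining NAD level is above about 45 nM, limit read from the data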;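 also: higher remaining NAD means stronger inhibition of SARM1 NADase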); conditions: SAM-TIR HEK293T lysate NADase, at 1 µM, stronger effect = higher value
NAD(+) hydrolase SARM1 (Homo sapiens), sequence (Q6SZW1 whole entry, looked up, the tested form may be a part): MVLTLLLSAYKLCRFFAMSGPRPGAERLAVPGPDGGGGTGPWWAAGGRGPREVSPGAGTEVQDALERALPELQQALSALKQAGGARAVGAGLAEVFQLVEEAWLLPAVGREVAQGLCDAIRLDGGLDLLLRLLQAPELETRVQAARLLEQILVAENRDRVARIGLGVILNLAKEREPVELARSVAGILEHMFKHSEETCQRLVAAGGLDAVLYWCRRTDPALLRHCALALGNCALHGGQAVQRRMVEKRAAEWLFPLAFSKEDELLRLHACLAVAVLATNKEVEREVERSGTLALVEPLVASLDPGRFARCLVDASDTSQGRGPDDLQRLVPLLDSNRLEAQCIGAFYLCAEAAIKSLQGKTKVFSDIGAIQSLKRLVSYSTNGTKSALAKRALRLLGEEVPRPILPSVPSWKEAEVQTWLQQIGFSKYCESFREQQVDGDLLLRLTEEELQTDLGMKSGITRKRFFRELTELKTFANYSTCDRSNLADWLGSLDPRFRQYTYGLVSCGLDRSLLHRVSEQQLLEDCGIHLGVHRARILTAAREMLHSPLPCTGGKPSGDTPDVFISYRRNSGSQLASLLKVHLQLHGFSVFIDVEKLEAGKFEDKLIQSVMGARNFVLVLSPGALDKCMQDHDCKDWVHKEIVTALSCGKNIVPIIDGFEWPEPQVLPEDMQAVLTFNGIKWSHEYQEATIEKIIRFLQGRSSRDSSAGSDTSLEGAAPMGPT

[6] = target: Mitogen-activated protein kinase 7 (Homo sapiens) (UniProt Q13164); test: ERK5 transactivation activators in reporter cells, primary screen, cell-based, HTS (AID 1508626;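 active = luciferase signal above three times the same-plate solvent-only control wells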;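 also: luciferase driven by Gal4-ERK5 fusion binding five Gal4 sites before minimal TATA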); conditions: HeLa Gal4-ERK5 transactivation, 18 h, at 5 µM, stronger effect = higher value
Mitogen-activated protein kinase 7 (Homo sapiens), sequence (Q13164 whole entry, looked up, the tested form may be a part): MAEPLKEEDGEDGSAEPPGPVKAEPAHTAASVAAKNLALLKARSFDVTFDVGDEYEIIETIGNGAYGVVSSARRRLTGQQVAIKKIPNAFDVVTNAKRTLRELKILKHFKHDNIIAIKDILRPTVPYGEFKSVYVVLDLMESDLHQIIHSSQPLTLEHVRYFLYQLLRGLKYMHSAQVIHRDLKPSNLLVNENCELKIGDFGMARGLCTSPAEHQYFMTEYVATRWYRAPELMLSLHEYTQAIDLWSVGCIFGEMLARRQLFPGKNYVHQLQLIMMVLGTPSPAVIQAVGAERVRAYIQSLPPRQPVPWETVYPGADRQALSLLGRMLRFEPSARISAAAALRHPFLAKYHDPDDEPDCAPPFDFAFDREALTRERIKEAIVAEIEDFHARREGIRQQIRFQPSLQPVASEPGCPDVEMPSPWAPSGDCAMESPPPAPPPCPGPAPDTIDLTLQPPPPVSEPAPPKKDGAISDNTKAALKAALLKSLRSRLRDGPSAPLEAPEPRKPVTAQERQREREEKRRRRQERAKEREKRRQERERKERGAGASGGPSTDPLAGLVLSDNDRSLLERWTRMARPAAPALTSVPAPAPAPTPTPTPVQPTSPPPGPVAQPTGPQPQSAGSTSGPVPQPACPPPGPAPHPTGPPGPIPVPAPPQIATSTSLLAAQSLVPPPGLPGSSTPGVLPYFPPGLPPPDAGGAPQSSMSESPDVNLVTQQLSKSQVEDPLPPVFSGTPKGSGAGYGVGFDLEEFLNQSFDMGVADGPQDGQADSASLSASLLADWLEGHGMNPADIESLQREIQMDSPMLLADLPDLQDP

[7] = viability rescue of complex I mutant cybrids, primary screen, cell-based, galactose medium, ATP luminescence (AID 1645843;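 active = z-score of at least 1.8 in each of two replicates, scored against plate mean and spread of sample wells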;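 also: positive z means more ATP and so rescue of galactose-driven cybrid death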); conditions: complex I mutant cybrid cells, 72 h, stronger effect = higher value
[8] = measured here: epithelial PC-3E GFP cell survival
[9] = measured here: mesenchymal TEM4-18 mCherry cell survival
[10] = stronger effect = lower value, cell number ratio, induced over uninduced
[11] = measured here: relative caspase fold change +Dox/-Dox
[12] = measured here: total cells with miR-34 induction, stronger effect = lower value
[13] = measured here: total cells without miR-34 induction

Row | SMILES | red/green cell ratio (normalised) [1] | normalised cell number [1, 8] | normalised cell number [1, 9] | fold change [2, 10] | fold change [2, 11] | cell count [2, 12] | cell count [2, 13] | parasite load remaining [3] | viability [3] [%] | z-score ([4]; MELAS cybrid survival, CellTiter-Glo 48 h, stronger effect = higher value) | z-score ([4]; Rieske KO mouse fibroblast survival, CellTiter-Glo 72 h) | remaining NAD [5] | luciferase signal [6] | z-score [7]
1 | CC(=O)c1ccc2c(c1)Sc1ccccc1N2CCCN1CCN(CCO)CC1 | 1.02 (inactive) | 1.21 | 1.23 | 0.952 (inactive) | 0.758 | 8860 | 9300 | – | – | – | – | – | – | –
2 | CO/N=C(/C(=O)NC1C(=O)N2C(C(=O)O)=C(CSc3nnnn3C)CSC12)c1csc(N)n1 (centres undefined) | 0.91 (inactive) | 1.17 | 1.06 | 0.936 (inactive) | 0.695 | 9050 | 9680 | – | – | – | – | – | – | –
3 | CCCCCOC(=O)Nc1nc(=O)n(C2O[C@H](C)[C@@H](O)[C@H]2O)cc1F (some centres undefined) | 1.41 (inactive) | 0.48 | 0.68 | 0.954 (inactive) | 0.897 | 8840 | 9270 | – | – | – | – | – | – | –
4 | CC(C)(O)c1ccccc1CC[C@@H](SC1(CC(=O)O)CC1)c1cccc(/C=C/c2ccc3ccc(Cl)cc3n2)c1 | 1.02 (inactive) | 1.13 | 1.16 | 0.955 (inactive) | 0.641 | 9020 | 9450 | – | – | – | – | – | – | –
5 | NC(N)=NCCCC(N)C(=O)O (centres undefined) | 0.83 (inactive) | 1.05 | 0.87 | 0.874 (inactive) | 0.933 | 8700 | 9960 | – | – | – | – | – | – | –
6 | CC(C)OC(=O)CCC/C=C\C[C@@H]1[C@@H](/C=C/C(O)COc2cccc(C(F)(F)F)c2)[C@H](O)C[C@@H]1O (some centres undefined) | 0.87 (inactive) | 1.24 | 1.08 | 0.865 (inactive) | 1.12 | 8710 | 10100 | – | – | – | – | – | – | –
7 | CC12CCC3c4ccc(O)cc4CCC3C1C[C@H](O)[C@@H]2O (some centres undefined) | 0.97 (inactive) | 0.91 | 0.89 | 0.999 (inactive) | 0.736 | 8330 | 8350 | – | – | – | – | – | – | –
8 | NC(=O)c1ncn(C2O[C@H](CO)[C@@H](O)[C@H]2O)c1N (some centres undefined) | 0.89 (inactive) | 1.13 | 1 | 0.937 (inactive) | 0.793 | 9050 | 9660 | – | – | – | – | – | – | –
9 | O=C(O)CCCN1CCN([C@H](c2ccccc2)c2ccc(Cl)cc2)CC1 | 0.97 (inactive) | 1.14 | 1.11 | 0.876 (inactive) | 0.778 | 8580 | 9800 | – | – | – | – | – | – | –
10 | C=C1CC2C3C=C(C)C4=CC(=O)CC[C@]4(C)C3CC[C@]2(C)[C@@]1(OC(C)=O)C(C)=O (some centres undefined) | 1.26 (inactive) | 0.99 | 1.24 | 0.949 (inactive) | 1.45 | 4400 | 4640 | – | – | – | – | – | – | –
11 | Cc1cc(-n2c(=O)[nH]c(=O)n(C)c2=O)ccc1Oc1ccc(SC(F)(F)F)cc1 | 0.98 (inactive) | 1.07 | 1.05 | 0.875 (inactive) and 0.912 (inactive) | 1.01 and 1.07 | 7860 and 10300 | 8980 and 11300 | 24.3% (inactive) | 72 | -0.0992 (inactive) and -0.247 (inactive) and 0.135 (inactive) | -0.203 and -0.144 and -0.234 | 10 nM (inactive) | 136 AU (inactive) | 0.65 (inactive)
